How the values were obtained:
Experiment in all cases: DAPPL (digital affinity profiling via proximity ligation, sequencing); 10 mM Tris-HCl pH 7.5, 50 mM NaCl, 1 mM DTT, 4% glycerol, room temperature, 30 min; GST-TFs on glutathione beads, 16-mer random dsDNA library, 0.1% formaldehyde crosslink after washing; high values mean tight binding
FLI1 = molecular target: T1, FLI1 (Homo sapiens, UniProt Q01543 1-452); conditions: protein: recombinant; tags: N-terminal GST; dsDNA, one strand shown
T1 sequence: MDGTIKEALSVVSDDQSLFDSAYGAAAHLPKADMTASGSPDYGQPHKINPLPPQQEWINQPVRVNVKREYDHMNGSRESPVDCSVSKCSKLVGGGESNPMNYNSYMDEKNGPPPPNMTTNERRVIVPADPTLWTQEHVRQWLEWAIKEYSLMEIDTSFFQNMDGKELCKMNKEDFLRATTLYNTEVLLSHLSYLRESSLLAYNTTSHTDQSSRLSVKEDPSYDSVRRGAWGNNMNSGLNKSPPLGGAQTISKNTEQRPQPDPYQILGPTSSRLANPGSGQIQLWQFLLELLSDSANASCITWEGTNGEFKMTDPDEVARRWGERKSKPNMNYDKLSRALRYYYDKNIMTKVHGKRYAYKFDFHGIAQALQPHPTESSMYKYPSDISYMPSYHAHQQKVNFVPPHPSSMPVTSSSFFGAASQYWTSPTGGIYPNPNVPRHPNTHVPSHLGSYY
Summary of the method: (§1)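 A tag-only sample was pooled with DNA-barcoded human transcription factors that had been expressed in yeast as GST fusions and captured on glutathione beads. The pools were incubated for 30 min at room temperature with 200 nmole of a random double-stranded 16-mer DNA library in Tris/NaCl/DTT/glycerol buffer, then washed, crosslinked with 0.1% formaldehyde, proximity-ligated (BsaI/T4 ligase, 1 h, 37 °C), PCR-amplified and sequenced on an Illumina NextSeq500. Binding signal is each hexamer's read frequency for a factor divided by its frequency for the tag-only sample.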

ELK1 = molecular target: T2, ELK1 (Homo sapiens, UniProt P19419 1-428); conditions: protein: recombinant; tags: N-terminal GST; dsDNA, one strand shown
T2 sequence: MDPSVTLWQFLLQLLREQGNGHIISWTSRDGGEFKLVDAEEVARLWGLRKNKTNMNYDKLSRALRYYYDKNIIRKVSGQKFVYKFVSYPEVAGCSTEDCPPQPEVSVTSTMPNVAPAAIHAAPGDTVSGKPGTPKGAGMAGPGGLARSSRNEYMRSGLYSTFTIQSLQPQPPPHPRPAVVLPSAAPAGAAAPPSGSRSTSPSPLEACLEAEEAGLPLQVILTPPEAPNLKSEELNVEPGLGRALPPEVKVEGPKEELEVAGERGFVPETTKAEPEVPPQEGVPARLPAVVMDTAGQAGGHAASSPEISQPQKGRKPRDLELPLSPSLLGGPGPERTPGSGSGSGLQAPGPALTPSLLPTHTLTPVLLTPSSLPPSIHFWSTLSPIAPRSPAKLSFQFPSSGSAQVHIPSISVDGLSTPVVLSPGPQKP
Summary of the method: as §1

GABPA = molecular target: T3, GABPA (Homo sapiens, UniProt Q06546 1-454); conditions: protein: recombinant; tags: N-terminal GST; dsDNA, one strand shown
T3 sequence: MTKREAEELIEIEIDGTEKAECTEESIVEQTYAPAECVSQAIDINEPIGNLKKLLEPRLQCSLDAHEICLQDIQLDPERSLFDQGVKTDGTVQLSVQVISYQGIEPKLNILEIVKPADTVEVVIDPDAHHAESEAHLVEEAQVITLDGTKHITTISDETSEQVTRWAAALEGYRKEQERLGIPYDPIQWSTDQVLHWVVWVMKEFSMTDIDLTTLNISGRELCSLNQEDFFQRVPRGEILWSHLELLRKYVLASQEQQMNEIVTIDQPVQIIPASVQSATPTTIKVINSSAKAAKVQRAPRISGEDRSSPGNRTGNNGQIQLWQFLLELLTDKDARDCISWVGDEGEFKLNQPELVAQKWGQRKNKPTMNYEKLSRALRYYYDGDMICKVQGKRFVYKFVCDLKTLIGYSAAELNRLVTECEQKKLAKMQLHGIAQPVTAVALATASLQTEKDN
Summary of the method: as §1

ERG = molecular target: T4, ERG (Homo sapiens, UniProt P11308 1-479); conditions: protein: recombinant; tags: N-terminal GST; dsDNA, one strand shown
T4 sequence: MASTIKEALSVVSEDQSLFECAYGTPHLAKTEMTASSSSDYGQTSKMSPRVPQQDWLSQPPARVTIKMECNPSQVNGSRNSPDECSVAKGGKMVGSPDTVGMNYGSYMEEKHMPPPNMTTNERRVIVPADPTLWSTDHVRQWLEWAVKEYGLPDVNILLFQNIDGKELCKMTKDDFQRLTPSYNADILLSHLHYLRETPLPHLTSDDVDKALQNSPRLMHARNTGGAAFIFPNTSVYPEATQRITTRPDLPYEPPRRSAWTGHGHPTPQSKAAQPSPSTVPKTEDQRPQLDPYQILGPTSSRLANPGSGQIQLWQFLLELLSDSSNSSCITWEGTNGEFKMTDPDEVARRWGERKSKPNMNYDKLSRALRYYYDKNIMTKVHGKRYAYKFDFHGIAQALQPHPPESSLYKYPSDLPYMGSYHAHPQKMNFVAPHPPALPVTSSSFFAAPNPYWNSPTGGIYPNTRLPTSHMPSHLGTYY
Summary of the method: as §1

ELF1 = ELF1 (Homo sapiens, UniProt P32519 1-619); conditions: protein: recombinant; tags: N-terminal GST; dsDNA, one strand shown
Summary of the method: as §1

EHF = molecular target: T5, EHF (Homo sapiens, UniProt Q9NZC4 1-300); conditions: protein: recombinant; tags: N-terminal GST; dsDNA, one strand shown
T5 sequence: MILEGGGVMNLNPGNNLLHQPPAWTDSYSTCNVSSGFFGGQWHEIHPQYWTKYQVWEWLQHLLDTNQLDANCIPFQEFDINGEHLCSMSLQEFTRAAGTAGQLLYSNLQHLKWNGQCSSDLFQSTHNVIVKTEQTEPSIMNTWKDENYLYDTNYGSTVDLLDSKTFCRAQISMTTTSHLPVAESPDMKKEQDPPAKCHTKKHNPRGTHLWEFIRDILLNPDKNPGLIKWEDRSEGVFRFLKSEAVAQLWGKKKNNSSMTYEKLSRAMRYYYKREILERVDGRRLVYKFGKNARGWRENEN
Summary of the method: as §1

SPI1 = SPI1 (Homo sapiens, UniProt P17947 1-270); conditions: protein: recombinant; tags: N-terminal GST; dsDNA, one strand shown
Summary of the method: as §1

SPIB = SPIB (Homo sapiens, UniProt Q01892 1-262); conditions: protein: recombinant; tags: N-terminal GST; dsDNA, one strand shown
Summary of the method: as §1

ELK3 = molecular target: T6, ELK3 (Homo sapiens, UniProt P41970 1-407); conditions: protein: recombinant; tags: N-terminal GST; dsDNA, one strand shown
T6 sequence: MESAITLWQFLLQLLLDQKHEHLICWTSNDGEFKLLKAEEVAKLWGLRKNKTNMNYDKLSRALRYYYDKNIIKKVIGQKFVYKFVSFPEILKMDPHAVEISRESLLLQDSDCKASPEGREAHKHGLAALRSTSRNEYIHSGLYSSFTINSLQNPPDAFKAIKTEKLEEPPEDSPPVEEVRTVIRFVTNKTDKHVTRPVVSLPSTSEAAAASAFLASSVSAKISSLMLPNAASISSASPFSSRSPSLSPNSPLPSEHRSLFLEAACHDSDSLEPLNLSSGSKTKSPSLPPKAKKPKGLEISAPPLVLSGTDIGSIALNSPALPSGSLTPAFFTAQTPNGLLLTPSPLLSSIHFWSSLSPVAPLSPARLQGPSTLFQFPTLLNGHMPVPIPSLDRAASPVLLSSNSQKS
Summary of the method: as §1

FEV = molecular target: T7, FEV (Homo sapiens, UniProt Q99581 1-238); conditions: protein: recombinant; tags: N-terminal GST; dsDNA, one strand shown
T7 sequence: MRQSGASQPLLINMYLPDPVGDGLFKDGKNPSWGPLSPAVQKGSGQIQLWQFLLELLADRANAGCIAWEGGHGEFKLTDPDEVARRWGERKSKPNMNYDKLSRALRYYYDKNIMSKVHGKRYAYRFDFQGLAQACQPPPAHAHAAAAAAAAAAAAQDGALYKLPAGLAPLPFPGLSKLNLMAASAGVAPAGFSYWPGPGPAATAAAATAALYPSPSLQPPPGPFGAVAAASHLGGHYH
Summary of the method: as §1

ETV5 = ETV5 (Homo sapiens, UniProt P41161 1-510); conditions: protein: recombinant; tags: N-terminal GST; dsDNA, one strand shown
Summary of the method: as §1

HSF1 = HSF1 (Homo sapiens, UniProt Q00613 1-529); conditions: protein: recombinant; tags: N-terminal GST; chain copies: 3; dsDNA, one strand shown
Summary of the method: as §1

SPIC = molecular target: T8, SPIC (Homo sapiens, UniProt Q8N5J4 1-248); conditions: protein: recombinant; tags: N-terminal GST; dsDNA, one strand shown
T8 sequence: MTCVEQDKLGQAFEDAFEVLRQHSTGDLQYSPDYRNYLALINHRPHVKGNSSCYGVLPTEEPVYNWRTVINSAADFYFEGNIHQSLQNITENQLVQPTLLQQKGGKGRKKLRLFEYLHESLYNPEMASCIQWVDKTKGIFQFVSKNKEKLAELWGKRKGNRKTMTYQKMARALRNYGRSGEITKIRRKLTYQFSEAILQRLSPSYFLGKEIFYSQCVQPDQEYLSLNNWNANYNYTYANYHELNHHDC
Summary of the method: as §1

ELF4 = ELF4 (Homo sapiens, UniProt Q99607 1-663); conditions: protein: recombinant; tags: N-terminal GST; dsDNA, one strand shown
Summary of the method: as §1

ELK4 = molecular target: T9, ELK4 (Homo sapiens, UniProt P28324-2 1-405); conditions: protein: recombinant; tags: N-terminal GST; dsDNA, one strand shown
T9 sequence: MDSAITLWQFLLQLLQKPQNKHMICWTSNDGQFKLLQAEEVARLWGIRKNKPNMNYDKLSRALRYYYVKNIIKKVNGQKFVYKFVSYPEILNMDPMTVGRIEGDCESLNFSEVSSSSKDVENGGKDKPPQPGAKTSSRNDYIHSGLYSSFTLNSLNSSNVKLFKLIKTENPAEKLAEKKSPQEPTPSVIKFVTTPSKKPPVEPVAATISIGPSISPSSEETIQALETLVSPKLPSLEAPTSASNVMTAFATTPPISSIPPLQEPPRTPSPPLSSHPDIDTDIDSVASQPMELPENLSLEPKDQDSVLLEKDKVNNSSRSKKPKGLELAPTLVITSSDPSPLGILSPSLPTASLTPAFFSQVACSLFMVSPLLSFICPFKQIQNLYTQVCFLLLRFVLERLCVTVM
Summary of the method: as §1

ETV2 = molecular target: T10, ETV2 (Homo sapiens, UniProt O00321 1-342); conditions: protein: recombinant; tags: N-terminal GST; dsDNA, one strand shown
T10 sequence: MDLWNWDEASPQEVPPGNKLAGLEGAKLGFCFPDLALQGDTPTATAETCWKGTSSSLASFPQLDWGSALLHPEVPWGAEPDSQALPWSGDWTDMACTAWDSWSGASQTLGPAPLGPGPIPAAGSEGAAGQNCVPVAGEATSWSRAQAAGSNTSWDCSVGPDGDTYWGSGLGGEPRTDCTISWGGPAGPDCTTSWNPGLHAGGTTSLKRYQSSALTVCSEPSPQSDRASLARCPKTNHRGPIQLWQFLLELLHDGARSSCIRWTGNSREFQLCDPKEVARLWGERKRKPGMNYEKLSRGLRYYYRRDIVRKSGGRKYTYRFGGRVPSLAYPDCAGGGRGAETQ
Summary of the method: as §1

ELF3 = molecular target: T11, ELF3 (Homo sapiens, UniProt P78545 1-371); conditions: protein: recombinant; tags: N-terminal GST; dsDNA, one strand shown
T11 sequence: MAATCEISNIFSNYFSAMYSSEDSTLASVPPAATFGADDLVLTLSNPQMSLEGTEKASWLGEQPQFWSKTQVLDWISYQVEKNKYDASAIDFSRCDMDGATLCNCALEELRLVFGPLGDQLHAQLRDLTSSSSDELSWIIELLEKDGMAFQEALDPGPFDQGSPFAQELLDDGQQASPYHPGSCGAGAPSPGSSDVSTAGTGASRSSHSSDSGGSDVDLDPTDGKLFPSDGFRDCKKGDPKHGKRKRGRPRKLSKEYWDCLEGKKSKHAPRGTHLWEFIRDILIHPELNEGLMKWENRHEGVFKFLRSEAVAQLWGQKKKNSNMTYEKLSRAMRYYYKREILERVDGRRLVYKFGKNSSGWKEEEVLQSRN
Summary of the method: as §1

CRX = CRX (Homo sapiens, UniProt O43186 1-299); conditions: protein: recombinant; tags: N-terminal GST; dsDNA, one strand shown
Summary of the method: as §1

ETV1 = ETV1 (Homo sapiens, UniProt P50549 1-477); conditions: protein: recombinant; tags: N-terminal GST; dsDNA, one strand shown
Summary of the method: as §1

Chain of ETV1 (P50549 whole entry): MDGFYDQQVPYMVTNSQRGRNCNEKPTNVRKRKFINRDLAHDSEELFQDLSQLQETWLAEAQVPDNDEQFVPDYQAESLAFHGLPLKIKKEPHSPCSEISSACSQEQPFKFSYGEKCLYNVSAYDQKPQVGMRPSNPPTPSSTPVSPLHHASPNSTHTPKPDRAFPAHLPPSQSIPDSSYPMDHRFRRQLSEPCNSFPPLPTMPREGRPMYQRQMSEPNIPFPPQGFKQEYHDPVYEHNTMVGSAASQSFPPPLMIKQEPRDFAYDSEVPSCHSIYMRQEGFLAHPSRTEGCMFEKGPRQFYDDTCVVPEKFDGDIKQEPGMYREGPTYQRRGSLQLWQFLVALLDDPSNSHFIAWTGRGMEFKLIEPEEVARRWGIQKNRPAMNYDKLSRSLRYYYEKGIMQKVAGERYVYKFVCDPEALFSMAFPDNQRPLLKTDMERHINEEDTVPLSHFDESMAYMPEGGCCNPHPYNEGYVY
Chain of SPIB (Q01892 whole entry): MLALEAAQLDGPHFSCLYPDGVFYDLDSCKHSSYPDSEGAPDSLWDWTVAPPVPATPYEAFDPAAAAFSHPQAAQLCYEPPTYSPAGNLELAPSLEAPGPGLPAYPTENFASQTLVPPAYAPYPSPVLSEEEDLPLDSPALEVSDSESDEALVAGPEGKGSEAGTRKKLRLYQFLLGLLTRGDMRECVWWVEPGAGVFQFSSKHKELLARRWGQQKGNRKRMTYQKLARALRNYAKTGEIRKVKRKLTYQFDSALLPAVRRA
Chain of ETV5 (P41161 whole entry): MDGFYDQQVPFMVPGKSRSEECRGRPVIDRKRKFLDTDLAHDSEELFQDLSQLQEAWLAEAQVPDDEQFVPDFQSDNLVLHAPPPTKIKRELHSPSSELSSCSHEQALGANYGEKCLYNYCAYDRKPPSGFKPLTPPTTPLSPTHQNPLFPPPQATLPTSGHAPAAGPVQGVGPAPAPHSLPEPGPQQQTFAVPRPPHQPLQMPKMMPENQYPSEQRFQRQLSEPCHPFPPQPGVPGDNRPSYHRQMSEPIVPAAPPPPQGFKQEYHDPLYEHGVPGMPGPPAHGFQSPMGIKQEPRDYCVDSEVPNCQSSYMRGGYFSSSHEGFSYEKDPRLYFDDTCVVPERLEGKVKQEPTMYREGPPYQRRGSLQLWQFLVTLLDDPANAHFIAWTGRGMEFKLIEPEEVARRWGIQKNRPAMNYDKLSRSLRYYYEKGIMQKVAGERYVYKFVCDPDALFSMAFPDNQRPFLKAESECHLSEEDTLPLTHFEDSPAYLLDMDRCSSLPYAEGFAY
Chain of ELF4 (Q99607 whole entry): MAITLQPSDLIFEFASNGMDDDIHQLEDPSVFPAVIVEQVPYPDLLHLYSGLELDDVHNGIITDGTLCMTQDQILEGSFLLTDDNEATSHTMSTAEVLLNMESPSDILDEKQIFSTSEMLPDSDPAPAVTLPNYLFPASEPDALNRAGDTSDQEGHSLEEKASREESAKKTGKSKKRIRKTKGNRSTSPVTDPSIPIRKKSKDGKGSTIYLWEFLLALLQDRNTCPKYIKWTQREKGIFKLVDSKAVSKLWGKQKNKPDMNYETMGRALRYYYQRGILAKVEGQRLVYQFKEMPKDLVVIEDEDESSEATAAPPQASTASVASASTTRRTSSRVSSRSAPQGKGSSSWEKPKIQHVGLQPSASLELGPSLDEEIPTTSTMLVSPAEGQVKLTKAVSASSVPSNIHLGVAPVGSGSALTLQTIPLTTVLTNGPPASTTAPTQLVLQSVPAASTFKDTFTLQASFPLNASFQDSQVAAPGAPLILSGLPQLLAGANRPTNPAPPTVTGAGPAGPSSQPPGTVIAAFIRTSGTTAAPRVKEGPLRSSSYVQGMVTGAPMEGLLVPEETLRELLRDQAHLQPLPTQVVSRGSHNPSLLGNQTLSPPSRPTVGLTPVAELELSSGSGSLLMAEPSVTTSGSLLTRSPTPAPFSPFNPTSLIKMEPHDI
Chain of ELF1 (P32519 whole entry): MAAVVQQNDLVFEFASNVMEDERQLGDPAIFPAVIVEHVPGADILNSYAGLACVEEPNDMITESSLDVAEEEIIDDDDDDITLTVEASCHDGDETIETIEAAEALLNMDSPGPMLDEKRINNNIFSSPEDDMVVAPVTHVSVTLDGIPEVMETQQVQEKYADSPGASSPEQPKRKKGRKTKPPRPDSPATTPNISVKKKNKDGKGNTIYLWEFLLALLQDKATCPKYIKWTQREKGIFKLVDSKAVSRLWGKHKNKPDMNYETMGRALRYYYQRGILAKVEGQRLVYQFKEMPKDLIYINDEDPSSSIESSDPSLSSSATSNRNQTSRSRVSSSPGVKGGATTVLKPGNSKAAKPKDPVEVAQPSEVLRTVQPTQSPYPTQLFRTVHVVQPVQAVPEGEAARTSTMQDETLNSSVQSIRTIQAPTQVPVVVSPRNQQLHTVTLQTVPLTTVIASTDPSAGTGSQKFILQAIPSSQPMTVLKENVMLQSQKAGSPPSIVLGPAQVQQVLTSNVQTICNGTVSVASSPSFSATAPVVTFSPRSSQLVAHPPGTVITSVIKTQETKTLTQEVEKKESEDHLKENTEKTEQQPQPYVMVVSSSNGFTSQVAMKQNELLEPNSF
Chain of HSF1 (Q00613 whole entry): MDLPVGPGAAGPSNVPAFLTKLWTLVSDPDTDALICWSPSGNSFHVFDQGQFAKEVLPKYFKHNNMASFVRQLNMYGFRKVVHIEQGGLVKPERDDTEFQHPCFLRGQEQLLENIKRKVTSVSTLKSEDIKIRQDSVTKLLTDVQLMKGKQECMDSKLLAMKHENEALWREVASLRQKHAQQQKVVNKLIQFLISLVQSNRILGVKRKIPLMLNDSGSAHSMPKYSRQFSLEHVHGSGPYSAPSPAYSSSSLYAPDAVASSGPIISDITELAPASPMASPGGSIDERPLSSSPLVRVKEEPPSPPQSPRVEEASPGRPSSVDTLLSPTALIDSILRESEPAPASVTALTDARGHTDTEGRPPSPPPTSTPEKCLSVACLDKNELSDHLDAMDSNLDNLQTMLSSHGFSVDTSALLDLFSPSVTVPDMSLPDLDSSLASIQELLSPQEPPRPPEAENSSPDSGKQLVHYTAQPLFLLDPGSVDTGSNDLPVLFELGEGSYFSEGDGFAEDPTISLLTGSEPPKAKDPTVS
Chain of CRX (O43186 whole entry): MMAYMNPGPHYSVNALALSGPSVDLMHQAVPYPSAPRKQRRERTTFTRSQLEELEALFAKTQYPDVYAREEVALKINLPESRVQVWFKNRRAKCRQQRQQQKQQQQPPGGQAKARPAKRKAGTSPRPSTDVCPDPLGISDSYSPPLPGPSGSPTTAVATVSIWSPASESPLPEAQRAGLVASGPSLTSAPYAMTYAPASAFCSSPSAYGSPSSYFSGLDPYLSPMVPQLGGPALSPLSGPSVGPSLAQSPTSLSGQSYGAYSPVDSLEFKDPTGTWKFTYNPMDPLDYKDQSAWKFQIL

## GCACTA
FLI1
  binding signal: 1.18 fold enrichment (6-mer frequency, TF over GST control)
ELK1
  binding signal: 1.2 fold enrichment (6-mer frequency, TF over GST control)
GABPA
  binding signal: 1.23 fold enrichment (6-mer frequency, TF over GST control)
ERG
  binding signal: 1.11 fold enrichment (6-mer frequency, TF over GST control)
ELF1
  binding signal: 1.16 fold enrichment (6-mer frequency, TF over GST control)
EHF
  binding signal: 1.21 fold enrichment (6-mer frequency, TF over GST control)
SPI1
  binding signal: 1.19 fold enrichment (6-mer frequency, TF over GST control)
SPIB
  binding signal: 1.3 fold enrichment (6-mer frequency, TF over GST control)
ELK3
  binding signal: 1.23 fold enrichment (6-mer frequency, TF over GST control)
FEV
  binding signal: 1.19 fold enrichment (6-mer frequency, TF over GST control)
ETV5
  binding signal: 1.13 fold enrichment (6-mer frequency, TF over GST control)
HSF1
  binding signal: 1.11 fold enrichment (6-mer frequency, TF over GST control)
SPIC
  binding signal: 1.12 fold enrichment (6-mer frequency, TF over GST control)
ELF4
  binding signal: 1.27 fold enrichment (6-mer frequency, TF over GST control)
ELK4
  binding signal: 1.13 fold enrichment (6-mer frequency, TF over GST control)
ETV2
  binding signal: 1.22 fold enrichment (6-mer frequency, TF over GST control)
ELF3
  binding signal: 1.29 fold enrichment (6-mer frequency, TF over GST control)
CRX
  binding signal: 1.17 fold enrichment (6-mer frequency, TF over GST control)
ETV1
  binding signal: 1.15 fold enrichment (6-mer frequency, TF over GST control)
